Measurements reported in PubChem BioAssay (EPA / NIEHS).
Where “and” joins values, the source holds several entries; their conditions need not be identical. Identical values can stand only once. Some structures have more than one record in an assay (separate samples or runs), and their calls can disagree. Calls of active or inactive are those of the source. How the source made its calls: active means hit-call score of the fitted dose curve at least 0.9, where 1 is the maximum; inactive means score below 0.9.

Columns and labels:
[1] = APR_HepG2_CellLoss_72hr: Apredica 72-hour HepG2 Assay for Cell Loss (AID 2282915); details: high-content imaging
Method in brief: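 HepG2 cells were exposed for 72 hr to compounds at 0.39–200 uM (ten concentrations, duplicate) in 0.5% v/v final DMSO. Nuclei were stained with Hoechst 33342 after 3.7% formaldehyde fixation, imaged at 20x, and counted; fits bidirectional versus DMSO.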

[2] = APR_HepG2_P-H2AX_72hr: Apredica 72-hour HepG2 Assay for H2AX Phosphorylation (AID 2282916); details: imaging, actives raise or lower the signal;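 further: phospho-histone H2A.x immunostain intensity per cell marking DNA damage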
Method in brief: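 HepG2 human liver cells were exposed for 72 hr to compounds at 0.39–200 uM (10 concentrations, duplicate per plate) in 0.5% v/v DMSO. Fixed, permeabilized cells were immunolabeled for phospho-histone H2A.x with Hoechst 33342 and imaged by HCS fluorescence; bidirectional fit versus DMSO.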

[3] = APR_HepG2_MitoMembPot_72hr: Apredica 72-hour HepG2 Assay for Mitochondrial Membrane Potential (AID 2282917); details: imaging, actives raise or lower the signal
Method in brief: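 HepG2 cells exposed 72 h to compounds at 0.39–200 uM (0.5% v/v DMSO, duplicates); MitoTracker Red CMXRos 250 nM loaded 30 min before 3.7% formaldehyde fixation, imaged by HCS fluorescence. Bidirectional fit versus DMSO.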

[4] = APR_HepG2_MitoticArrest_72hr: Apredica 72-hour HepG2 Assay for Mitotic Arrest (AID 2282918); details: high-content imaging, actives raise or lower the signal
Method in brief: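 HepG2 cells treated 72 h at 0.39–200 uM, 0.5% DMSO final; formaldehyde-fixed, stained with Hoechst 33342 and phospho-histone H3 antibody, imaged by high-content fluorescence; bidirectional fit versus DMSO.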

[5] = APR_HepG2_MicrotubuleCSK_72hr: Apredica 72-hour HepG2 Assay for Microtubule CSK Stabilty (AID 2282919); details: HepG2 microtubule cytoskeleton, high-content imaging, actives raise or lower the signal
Method in brief: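 HepG2 human liver cells were dosed for 72 h at ten concentrations from 0.39 to 200 uM in duplicate (0.5% v/v DMSO final). Fixed, permeabilized cells were immunostained for alpha-tubulin (Cy5) with a Hoechst counterstain and imaged at 20x.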

[6] = APR_HepG2_P-H2AX_24hr: Apredica 24-hour HepG2 Assay for H2AX Phosphorylation (AID 2282920); details: high-content imaging, actives raise or lower the signal
Method in brief: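 HepG2 cells dosed 24 h at 0.39–200 uM (10 points, duplicate, 0.5% DMSO final). Formaldehyde-fixed and permeabilized, then immunostained for phospho-H2A.x with Hoechst. Fluorescence quantified by high-content imaging, fitted bidirectionally versus DMSO.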

[7] = APR_HepG2_StressKinase_24hr: Apredica 24-hour HepG2 Assay for Stress Kinase (AID 2282922); details: HepG2 stress kinase (phospho-c-Jun) imaging, actives raise or lower the signal
Method in brief: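 HepG2 cells exposed 24 hr to compound at 0.39–200 uM (10 concentrations, duplicate), 0.5% v/v DMSO final. Fixed in 3.7% formaldehyde, permeabilized with Triton X-100, immunolabeled for phospho-c-Jun with Hoechst 33342; HCS fluorescence imaging, bidirectional fit versus DMSO.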

[8] = APR_HepG2_p53Act_72hr: Apredica 72-hour HepG2 Assay for p53 Activation (AID 2282923); details: high-content imaging, actives raise or lower the signal;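 further: average cellular p53 protein immunofluorescence intensity in HepG2 cells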
Method in brief: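 Cells were dosed for 72 hr with compounds at 0.39–200 uM in duplicate (final DMSO 0.5% v/v), then fixed in 3.7% formaldehyde, permeabilized with Triton X-100 and immunostained for p53 (Cy5) with Hoechst 33342 nuclear counterstain.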

[9] = APR_HepG2_MitoMass_72hr: Apredica 72-hour HepG2 Assay for Mitochondrial Mass (AID 2282924); details: high-content imaging, actives raise or lower the signal;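 further: MitoTracker Red CMXRos stain intensity per cell imaged as mitochondrial mass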
Method in brief: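 HepG2 cells were exposed for 72 hr to compounds at 0.39–200 uM (ten concentrations, duplicate, 0.5% v/v DMSO final). Live cells were stained with 250 nM MitoTracker Red CMXRos for 30 min, then fixed in 3.7% formaldehyde and imaged by HCS fluorescence.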

[10] = APR_HepG2_NuclearSize_72hr: Apredica 72-hour HepG2 Assay for Nuclear Size (AID 2282925); details: high-content imaging, actives raise or lower the signal
Method in brief: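 HepG2 cells were exposed to compounds at ten concentrations from 0.39 to 200 uM (duplicate, 0.5% DMSO final) for 72 hr. After fixation in 3.7% formaldehyde, nuclei were stained with Hoechst 33342 (2 ug/mL) and imaged at 20x.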

[11] = ATG_CRE_CIS: Attagene CIS-FACTORIAL HepG2 Assay for human cAMP Responsive Element (CRE) binding protein 3 (AID 2282926); details: HepG2 CRE cis-reporter, Attagene multiplexed mRNA; actives raise or lower the signal
Method in brief: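 HepG2 cells transiently transfected with cis-element-driven multiple reporter transcription units; CRE reporter mRNA measured 24 h after dosing by RT-PCR, 6-FAM labelling, HpaI digestion and capillary electrophoresis. Bidirectional fit versus DMSO baseline.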

[12] = biological target: CCAAT/enhancer-binding protein beta (Homo sapiens) (UniProt P17676); experiment: ATG_C_EBP_CIS: Attagene CIS-FACTORIAL HepG2 Assay for human CCAAT/Enhancer Binding Protein (C/EBP) beta (AID 2282927); details: HepG2 Attagene cis-factorial transcription factor reporter; actives raise or lower the signal
Sequence of CCAAT/enhancer-binding protein beta (Homo sapiens) (P17676 whole entry, looked up): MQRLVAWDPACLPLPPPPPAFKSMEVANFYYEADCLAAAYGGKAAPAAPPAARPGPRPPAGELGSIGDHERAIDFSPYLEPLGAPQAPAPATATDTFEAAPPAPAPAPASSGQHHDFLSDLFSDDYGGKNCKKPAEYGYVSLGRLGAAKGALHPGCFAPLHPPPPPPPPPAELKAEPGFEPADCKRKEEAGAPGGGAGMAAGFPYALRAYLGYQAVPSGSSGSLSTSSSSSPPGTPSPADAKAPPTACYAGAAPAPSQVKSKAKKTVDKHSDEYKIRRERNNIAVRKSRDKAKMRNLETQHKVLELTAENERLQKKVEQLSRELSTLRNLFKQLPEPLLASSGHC
Method in brief: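 RT-PCR/capillary electrophoresis fluorescence of reporter mRNA, 24 h post-dose, in HepG2 cells carrying transfected cis-promoter reporter units. Bidirectional curve fitting against DMSO baseline captures gain or loss of signal.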

[13] = ATG_CMV_CIS: Attagene CIS-FACTORIAL HepG2 Assay for human CMV (Internal Marker) (AID 2282928); details: HepG2 CMV promoter reporter, transcription factor profiling; actives raise or lower the signal;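 further: endpoint acts as a background internal control marker rather than a target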
Method in brief: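 HepG2 cells transiently transfected with multiple cis-regulated reporter units; 24 h compound exposure. Reporter mRNA quantified by RT-PCR, 6-FAM primer-extension labeling, HpaI digestion and capillary electrophoresis; bidirectional fitting against DMSO baseline.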

[14] = ATG_DR4_LXR_CIS: Attagene CIS-FACTORIAL HepG2 Assay for human Liver X Receptor (LXR), DR4 submotif (AID 2282929); details: HepG2 Attagene DR4 cis-reporter, mRNA transcription; actives raise or lower the signal
Method in brief: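 HepG2 cells were transiently transfected with multiple cis-regulated reporter units and dosed for 24 hours. The DR4 reporter mRNA was quantified by RT-PCR, 6-FAM labelling and capillary electrophoresis. Bidirectional fits used DMSO as baseline.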

[15] = biological target: Aryl hydrocarbon receptor (Homo sapiens) (UniProt P35869); experiment: ATG_Ahr_CIS: Attagene CIS-FACTORIAL HepG2 Assay for human Aryl Hydrocarbon Receptor (Ahr) (AID 2282930); details: HepG2 AhR cis-factorial reporter transcription; actives raise or lower the signal
Sequence of Aryl hydrocarbon receptor (Homo sapiens) (P35869 whole entry, looked up): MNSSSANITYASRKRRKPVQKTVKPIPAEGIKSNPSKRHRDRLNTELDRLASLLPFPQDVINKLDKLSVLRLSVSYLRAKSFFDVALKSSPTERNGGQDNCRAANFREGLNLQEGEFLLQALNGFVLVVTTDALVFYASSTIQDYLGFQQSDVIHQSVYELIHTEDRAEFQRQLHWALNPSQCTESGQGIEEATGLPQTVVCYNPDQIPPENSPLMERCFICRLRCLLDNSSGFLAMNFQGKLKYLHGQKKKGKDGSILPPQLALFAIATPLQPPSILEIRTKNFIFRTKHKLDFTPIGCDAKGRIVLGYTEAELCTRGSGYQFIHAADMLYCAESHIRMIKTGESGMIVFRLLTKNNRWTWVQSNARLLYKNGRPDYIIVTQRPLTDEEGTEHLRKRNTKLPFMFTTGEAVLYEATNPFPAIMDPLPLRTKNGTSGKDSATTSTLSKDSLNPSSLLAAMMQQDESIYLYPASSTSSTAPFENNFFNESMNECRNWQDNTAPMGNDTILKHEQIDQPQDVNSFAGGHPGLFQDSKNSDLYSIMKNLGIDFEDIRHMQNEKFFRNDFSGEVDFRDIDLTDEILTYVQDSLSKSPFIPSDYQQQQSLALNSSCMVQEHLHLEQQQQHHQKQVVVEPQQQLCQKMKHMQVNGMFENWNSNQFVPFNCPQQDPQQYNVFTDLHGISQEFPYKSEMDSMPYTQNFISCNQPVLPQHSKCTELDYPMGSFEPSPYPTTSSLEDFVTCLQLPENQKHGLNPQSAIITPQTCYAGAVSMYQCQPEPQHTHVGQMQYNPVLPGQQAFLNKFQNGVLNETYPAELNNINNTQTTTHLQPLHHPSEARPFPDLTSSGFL
Method in brief: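 HepG2 cells transiently transfected with cis-element-driven multiplexed reporter transcription units; endogenous transcription factor activity measured as reporter mRNA 24 h after dosing. RT-PCR, 6-FAM labelling, HpaI digestion, capillary electrophoresis; bidirectional fitting versus DMSO baseline.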

[16] = ATG_AP_1_CIS: Attagene CIS-FACTORIAL HepG2 Assay for human Activator Protein 1 (AP-1) (AID 2282931); details: HepG2 Attagene cis-factorial AP-1 reporter mRNA; actives raise or lower the signal
Method in brief: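 HepG2 cells transiently transfected with cis-element-driven reporter transcription units, dosed for 24 hours. Reporter mRNA measured by RT-PCR, 6-FAM labelling, HpaI digestion and capillary electrophoresis. Bidirectional fitting against DMSO baseline.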

[17] = ATG_AP_2_CIS: Attagene CIS-FACTORIAL HepG2 Assay for human Activator Protein 2 (AP-2) (AID 2282932); details: HepG2 AP-2 cis-reporter, Attagene transcription factor profiling; actives raise or lower the signal
Method in brief: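 HepG2 cells were transiently transfected with multiple cis-promoter reporter transcription units and dosed for 24 h. Reporter mRNA was measured by RT-PCR with capillary electrophoresis fluorescence; bidirectional fits relative to DMSO baseline.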

[18] = ATG_BRE_CIS: Attagene CIS-FACTORIAL HepG2 Assay for human Bone Morphogenetic Protein (BMP) Response Element (BRE) (AID 2282933); details: HepG2 BMP response element reporter, Attagene transcription factor profiling; actives raise or lower the signal
Method in brief: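 Gain- or loss-of-signal was derived by bidirectional fitting against DMSO controls. The signal came from reporter mRNA, measured by RT-PCR and capillary electrophoresis, in HepG2 cells transiently carrying multiple reporter units and dosed for 24 h.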

[19] = biological target: Retinoic acid receptor alpha (Homo sapiens) (UniProt P10276); experiment: ATG_DR5_RAR_CIS: Attagene CIS-FACTORIAL HepG2 Assay for human Retinoic Acid Receptor Alpha (RARE), DR5 submotif (AID 2282934); details: HepG2 Attagene cis-factorial RARE DR5 reporter, mRNA; actives raise or lower the signal
Sequence of Retinoic acid receptor alpha (Homo sapiens) (P10276 whole entry, looked up): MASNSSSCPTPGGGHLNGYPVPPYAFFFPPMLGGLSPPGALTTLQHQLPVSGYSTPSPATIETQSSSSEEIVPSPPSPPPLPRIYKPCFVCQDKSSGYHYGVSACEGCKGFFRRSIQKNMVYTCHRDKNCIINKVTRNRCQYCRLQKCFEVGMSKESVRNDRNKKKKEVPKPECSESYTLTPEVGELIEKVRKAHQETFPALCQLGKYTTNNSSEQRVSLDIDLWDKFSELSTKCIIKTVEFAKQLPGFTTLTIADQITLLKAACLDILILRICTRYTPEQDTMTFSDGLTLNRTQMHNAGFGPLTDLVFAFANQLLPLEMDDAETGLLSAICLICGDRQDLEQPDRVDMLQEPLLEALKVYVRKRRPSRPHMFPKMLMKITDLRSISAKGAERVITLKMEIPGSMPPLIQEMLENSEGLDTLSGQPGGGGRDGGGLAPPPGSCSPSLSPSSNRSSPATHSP
Method in brief: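 HepG2 cells transiently transfected with multiplexed reporter units under cis (DR5 RARE) promoters, so endogenous transcription factor activity is measured. After 24 h compound exposure, reporter mRNA is quantified by RT-PCR with fluorescent labelling and capillary electrophoresis; bidirectional fitting versus DMSO.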

[20] = APR_HepG2_StressKinase_72hr: Apredica 72-hour HepG2 Assay for Stress Kinase (AID 2282921); details: HepG2 stress kinase (phospho-c-Jun) imaging, actives raise or lower the signal
Method in brief: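 Cells were exposed for 72 h to ten concentrations (0.39–200 uM, duplicate) at 0.5% v/v DMSO final, then fixed with 3.7% formaldehyde, permeabilized and immunostained for phospho-c-Jun (Cy3 secondary) with Hoechst nuclear counterstain.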

Measured: AC50

C[C@]12CC[C@@H]3c4ccc(O)cc4C[C@@H](CCCCCCCCCS(=O)CCCC(F)(F)C(F)(F)F)[C@H]3[C@@H]1CC[C@@H]2O (stereo partly specified)
active: [3] 22 µM
not listed: [20]
inactive: all other assays above

CCOC(=O)NCCOc1ccc(Oc2ccccc2)cc1
active: [1] 52.8 µM | [3] 78.2 µM | [5] 79.4 µM | [12] 13.4 µM | [13] 13.1 µM | [14] 89.6 µM
not listed: [18] | [20]
inactive: all other assays above

COC(=O)c1c(Cl)nn(C)c1S(=O)(=O)NC(=O)Nc1nc(OC)cc(OC)n1
active: [12] 4.06 µM
not listed: [4]
inactive: all other assays above

COC(=O)c1cccc(C)c1S(=O)(=O)NC(=O)Nc1nc(OCC(F)(F)F)nc(N(C)C)n1
active: [3] 1.33 µM
not listed: [4] | [16] | [18]
inactive: all other assays above

CC(=O)[C@H]1CC[C@H]2[C@@H]3CCC4=CC(=O)CC[C@]4(C)[C@H]3CC[C@]12C
inactive: [3] | [5] | [7] | [9] | [10] | [12] | [13] | [14] | [15] | [16] | [17] | [19]
active: [1] 95.6 µM | [2] 94.1 µM | [6] 116 µM | [8] 97.2 µM | [12] 115 µM | [13] 160 µM | [14] 8.67 µM | [15] 100 µM | [16] 33.4 µM and 170 µM

COc1nc(C)nc(NC(=O)NS(=O)(=O)c2ccccc2OCCCl)n1
inactive: [1] | [2] | [3] | [5] | [6] | [7] | [8] | [9] | [10] | [11] | [12] | [13] | [14] | [15] | [17] | [19]
active: [14] 9.13 µM
